The record followed here is PubChem BioAssay (NCI).

This is part of a sample that, as a whole, favours compounds with a hit. Of some 83,000 tested, about 20% had one in any assay.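 Activity criterion: percent growth below 10, measured after cells in 96-well plates were exposed to a single compound concentration for 48 hours.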 Active and inactive are the calls of the source.

In the test the test system is MDA-MB-435 melanoma. The test is described as follows: NCI-60 one-dose screen, 48 h (100 = growth as untreated, 0 = no growth, -100 = all killed). The conditions noted are these: 10 µM unless noted. As for the experimental part:
Growth inhibition of the MDA-MB-435 human Melanoma tumor cell line is measured as a screen for anti-cancer activity. Cells are grown in 96 well plates and exposed to the test compound for 48 hours. Compounds are tested at a single concentration, which is 10^-5 M for most compounds. The reported endpoint is percent growth (GI% or GIPRCNT), where numbers from 0 - 100% represent growth inhibition, and numbers from -100% - 0 represent cell death. For example, a value of 40 represents 60% growth inhibition. A value of 0 means no net growth occurred over the course of the experiment. A value of -40 indicates 40% of cells at the beginning of the experiment died by the end of the experiment. A value of -100 means all cells are dead at the end of the experiment.
NCI-60 Human Tumor Cell Lines Screen was performed using the standard one-dose NCI protocol, which is described in more detail at https://dtp.cancer.gov/discovery_development/nci-60/default.htm.
Compounds with GIPRCNT values below 10 were considered active. Activity score was based on GIPRCNT using the following formula: […]
Score is 0 for GIPRCNT values of 100 or above, 50 for GIPRCNT values of 0, and 100 for GIPRCNT values of -100.
Turning to `N#Cc1c(-c2ccc(Cl)cc2)nc(N=Nc2c(O)[nH]c3ccc(Cl)cc23)nc1N1CCOCC1`, the growth is 97.5% (inactive). To `CC[C@@H](C(=O)[C@@H](C)[C@@H](O)[C@H](C)[C@@H]1O[C@@H]([C@@H](CC)C(=O)O)CC[C@@H]1C)[C@H]1OC2(C=C[C@@H](O)[C@]3(CC[C@@](C)([C@H]4CC[C@](O)(CC)[C@H](C)O4)O3)O2)[C@H](C)C[C@@H]1C` (stereo not given in full) belongs -76.2% (active); to `CC(=O)Oc1ccc(Cl)cc1CN(C(C)=O)C1CCCCC1`, 115% (inactive); to `COc1cc(Nc2cc(C)nc(N3CCN(c4ccnc5cc(Cl)ccc45)CC3)n2)cc(OC)c1`, -2.88% (active).

On to `Cn1c(NCCc2ccc(O)c(O)c2)nc2c1c(=O)n(Cc1ccc(Cl)c(Cl)c1)c(=O)n2C`, for which the growth was 73% (inactive).

In the case of `CCc1c(Nc2ccccc2C)nc(N)[nH]c1=O`, the growth is 106% (inactive). Turning to `COc1ccc(C2CC(c3ccc4ccccc4c3)=NN2/C=C2\SC(=S)N(NC(=O)Cc3ccccc3Nc3c(Cl)cccc3Cl)C2=O)cc1` (stereo not given), the growth was -49.8% (active). For `Oc1cccc(-c2nc(N3CCOCC3)c3c4c(sc3n2)CCCC4)c1` the value was 59.7% (inactive); for `O=C1c2cc3c(cc2-c2c1c1ccc(F)cc1c(=O)n2C[C@H](O)[C@@H](O)[C@H](O)CO)OCO3`, -76.2% (active). To `CN1C(=O)C2(SCC(C(=O)NCc3ccccc3)N2C(=O)C2CCCCC2)c2ccccc21` (stereo not given) belongs 81.2% (inactive). To `COc1cc(C)c(C2C(C#N)=C(N)Oc3n[nH]c(-c4cccs4)c32)cc1C(C)C` (stereo not given) belongs 105% (inactive); to `CC1=CC(=NN=c2cc(C)n([O-])c(C)c2)C=C(C)[N+]1=O`, 85.9% (inactive). For the molecule `C=CCSSc1ncnc2c1ncn2C1OC(CO)C(O)C1O` (stereo not given), the growth was 22.5% (inactive). Consider `CCOC(=O)c1c(C)oc2ncnc(N3CCN(C(=O)COc4ccc(SC)cc4)CC3)c12`, for which the growth was 103% (inactive). Take `COc1ccc2c(c1)O/C(=C\c1cccc(OCC(=O)Nc3nc4c(s3)CCCC4)c1)C2=O`: the growth was 83.1% (inactive). To `FC(F)(F)c1nc2c(NCc3ccc(-c4ccccc4)cc3)cccc2[nH]1` belongs 93.5% (inactive); to `Nc1ccc(S(=O)(=O)O)c2ccc(N=Nc3ccc(N=Nc4ccc(S(=O)(=O)O)cc4)c4ccccc34)c(O)c12`, 122% (inactive). To `NC(=O)c1cc(I)ccc1NC(=O)/C=C/c1ccccc1Cl` belongs -31.8% (active); to `NS(=O)(=O)c1ccc(CN=C2NC(=O)S/C2=C\c2ccc(Br)cc2)cc1`, 101% (inactive). `COc1ccc(/C=C2\Oc3cc(OCCCCN4CCCC4)ccc3C2=O)cc1`: the growth was 96.5% (inactive). For `CSc1ccc(-c2ccccc(=O)c2O)cc1` the value was 23.5% (inactive). With `COc1ccc(C(=O)c2sc3nc4c(c(-c5cccnc5)c3c2N)CCCC4)cc1OC`, the growth was 91.7% (inactive). For `Cc1ncc(C(=O)Nc2ccc(CN3CCN(C)CC3)c(C(F)(F)F)c2)cc1C#Cc1cnc2cccnn12`, the growth was -54.1% (active). For `O=C1NC(=S)NC(=O)C1CC(=O)n1c(-c2ccccc2)nc2ccccc21` the value was 102% (inactive); for `CCOC(=O)n1cc(-c2nonc2-c2cn(C)c3ncccc23)c2ccccc21`, 50.2% (inactive). For `COc1cc2nc(N3CCCC3)nc(NCCc3ccccc3)c2cc1OC`, the growth is 91.5% (inactive). For `Cn1cc(C(=O)c2nc(-c3c[nH]c4ccc(Br)cc34)no2)c2cc(F)ccc21` the value was 100% (inactive). To `C#CC(F)(F)[C@]1(O)CC[C@H]2[C@@H]3CCC4=CC(=O)CCC4=C3[C@@H](c3ccc(C4CC4)cc3)C[C@@]21C` belongs 85.1% (inactive); to `COc1ccc(O)c(N=Nc2nccs2)c1`, 104% (inactive). To `O=C1/C(=C/c2ccc(OCCCOc3ccc(Cl)cc3)cc2)N=C2SCCCN12` belongs 93.2% (inactive); to `CCN(CC)CCCCNc1c2ccc(Cl)cc2nc2ccc(OC)cc12`, -89.2% (active); to `CSc1nc(Nc2cccc(NC(=O)/C(C#N)=C/c3c(Cl)cccc3Cl)c2)c(C#N)c(-c2cccc([N+](=O)[O-])c2)n1`, 43.2% (inactive). Take `COC[C@H](C)n1c(C2CCOCC2)nc2cnc3cc(-c4c(C)noc4C)c(OC)cc3c21`: the growth is 44.5% (inactive). Turning to `Nc1ccn(-c2ccc(Br)cc2)c(=O)n1`, the growth was 96.6% (inactive).

As for `COc1ccc(C2CC(c3ccc(Cl)cc3)=NN2/C=C2\SC(=S)N(NC(=O)Cc3ccccc3Nc3c(Cl)cccc3Cl)C2=O)cc1` (stereo not given), the growth was 89.3% (inactive).

For the molecule `CC(=O)Nc1ccc(S(=O)(=O)Nc2cccc(-c3nc(-c4ccc(NC(=O)c5cccnc5)cc4Cl)no3)c2)cc1`, the growth was 6.69% (active). For `CCOc1cc2c(cc1OCC)C(c1cc(OC)c(O)cc1Cl)NCC2` (stereo not given) the value was 77.5% (inactive); for `CC1=C[C@H]2c3c(c(O)c(O)c4oc5c(C)cccc5c(=O)c34)[C@H](c3cc(O)c(O)c4oc5c(C)cccc5c(=O)c34)[C@H]2C(C)(C)C1`, -17.3% (active). Consider `Cc1cc(N2CCSCC2)nc(NC2CCCC(Nc3ccnc4cc(Cl)ccc34)C2)n1` (stereo not given), for which the growth was -88.5% (active).

Regarding `N#CCCN=Nc1c(O)[nH]c2ccc(F)cc12`, the growth was 96.6% (inactive).
